Measured values published in ChEMBL document CHEMBL3988442, “University of Dundee, Small-Polar-MMV Screening Library” (2021).

Target: T1, Methionyl-tRNA synthetase, putative (Leishmania donovani (strain BPK282A1)) (UniProt E9BF75)
T1 sequence (whole entry): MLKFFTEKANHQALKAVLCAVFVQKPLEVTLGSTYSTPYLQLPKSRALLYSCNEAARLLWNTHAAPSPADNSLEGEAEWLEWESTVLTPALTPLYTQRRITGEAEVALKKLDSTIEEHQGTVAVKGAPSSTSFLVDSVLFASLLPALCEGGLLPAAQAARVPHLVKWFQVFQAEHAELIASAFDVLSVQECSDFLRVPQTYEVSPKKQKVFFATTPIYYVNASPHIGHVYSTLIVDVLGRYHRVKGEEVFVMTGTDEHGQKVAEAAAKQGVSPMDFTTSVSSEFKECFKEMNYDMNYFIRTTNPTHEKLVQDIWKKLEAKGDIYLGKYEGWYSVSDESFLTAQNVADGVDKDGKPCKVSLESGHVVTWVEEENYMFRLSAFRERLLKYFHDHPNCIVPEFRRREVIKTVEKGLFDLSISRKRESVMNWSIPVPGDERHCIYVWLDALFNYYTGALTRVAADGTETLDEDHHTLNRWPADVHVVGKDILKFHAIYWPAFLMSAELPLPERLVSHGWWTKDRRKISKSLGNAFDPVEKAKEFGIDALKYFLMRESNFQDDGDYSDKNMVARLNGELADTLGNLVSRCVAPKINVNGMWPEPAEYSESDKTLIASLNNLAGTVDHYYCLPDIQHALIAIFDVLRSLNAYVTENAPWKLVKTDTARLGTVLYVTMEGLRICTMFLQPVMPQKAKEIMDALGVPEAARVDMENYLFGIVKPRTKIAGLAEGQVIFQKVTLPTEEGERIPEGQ
Test: Leishmania donovani Methionine tRNA synthetase (LdMetRS):v7. Dose response assay
Assay type: functional
Set-up: conc 80 nM, time 150 minutes

Compound: Cn1ncc2c(NCCO)nc(Cl)nc21
- PXC50 (MAX_EFFECT 0.234192037): < 4
- PXC50 (MAX_EFFECT 8.148148148): < 4
- PXC50 (MAX_EFFECT -0.662251656): < 4

Compound: CNc1cc(-c2cccc(CN)c2)c2cc[nH]c2n1
- PXC50 (BOTTOM 0.988395417, HILLSLOPE 1.522848712, MAX_EFFECT 89.26174497, TOP 100.0): 4.55
- PXC50 (BOTTOM -0.303339397, HILLSLOPE 1.457263574, MAX_EFFECT 90.27777778, TOP 100.0): 4.5
- PXC50 (BOTTOM -1.705392775, HILLSLOPE 1.008817214, MAX_EFFECT 54.59272097, TOP 100.0): 4.07

Compound: O=C(N1CCOCC(O)C1)C1(c2ccc(Cl)cc2)CCC1 (stereo unspecified)
- PXC50 (MAX_EFFECT 0.0): < 4
- PXC50 (MAX_EFFECT -0.875656743): < 4
- PXC50 (MAX_EFFECT -1.449275362): < 4

Compound: Cn1ncc2c(NCCn3cccn3)nc(Nc3ccc(F)c(F)c3)nc21
- PXC50 (MAX_EFFECT 33.72921615): < 4
- PXC50 (MAX_EFFECT 37.33905579): < 4
- PXC50 (MAX_EFFECT 41.9729207): < 4

Compound: CN(C)S(=O)(=O)c1cccnc1Nc1cccc(C(F)(F)F)c1
- PXC50 (MAX_EFFECT 3.964757709): < 4
- PXC50 (MAX_EFFECT 9.867172676): < 4
- PXC50 (MAX_EFFECT -2.272727273): < 4

Compound: CN(C)c1nc(Nc2ccc(F)c(F)c2)nc2c1cnn2C
- PXC50 (BOTTOM 0.0, HILLSLOPE 0.943271721, MAX_EFFECT 54.1567696, TOP 49.71942024): 6.12
- PXC50 (BOTTOM 0.0, HILLSLOPE 1.040792015, MAX_EFFECT 59.65665236, TOP 50.11386445): 6.1
- PXC50 (BOTTOM 0.0, HILLSLOPE 1.064354186, MAX_EFFECT 50.0967118, TOP 49.52260288): 6.2

Compound: COC(=O)CNC(=O)c1cccc(C(=O)N(C)c2ccccc2)c1
- PXC50 (MAX_EFFECT 1.22591944): < 4
- PXC50 (MAX_EFFECT 1.449275362): < 4
- PXC50 (MAX_EFFECT -3.401360544): < 4

Compound: Cn1ncc2c(NCCN3CCOCC3)nc(Nc3ccc(F)c(F)c3)nc21
- PXC50 (BOTTOM 0.0547, HILLSLOPE 0.927770989, MAX_EFFECT 85.76850095, TOP 98.88350894): 4.86
- PXC50 (BOTTOM -0.988495369, HILLSLOPE 1.035285925, MAX_EFFECT 73.01886792, TOP 82.1779252): 4.91
- PXC50 (BOTTOM -7.338677117, HILLSLOPE 0.775594481, MAX_EFFECT 82.64840183, TOP 100.0): 4.76

Compound: OCCNc1nc(Nc2cccc(Cl)c2)nc2ccsc12
- PXC50 (BOTTOM 1.378134297, HILLSLOPE 1.322835543, MAX_EFFECT 77.47933884, TOP 79.16655544): 5.15
- PXC50 (BOTTOM 6.064283009, HILLSLOPE 1.027674538, MAX_EFFECT 79.88394584, TOP 88.71842546): 4.91
- PXC50 (BOTTOM -3.793761971, HILLSLOPE 0.936804969, MAX_EFFECT 83.25991189, TOP 91.73851926): 5.08

Compound: COc1cccc(-c2noc3c2CN(c2ncnc4c2CCC4)CC3)c1
- PXC50 (MAX_EFFECT 38.4057971): < 4
- PXC50 (MAX_EFFECT 40.13605442): < 4
- PXC50 (MAX_EFFECT 45.70928196): < 4

Compound: Cn1ncc2c(NCCO)nc(NCCS(C)(=O)=O)nc21
- PXC50 (MAX_EFFECT 5.936073059): < 4
- PXC50 (MAX_EFFECT 10.75471698): < 4
- PXC50 (MAX_EFFECT 32.3699422): < 4

Compound: CC(CO)Nc1nc(Nc2cccc(C(F)(F)F)c2)nc2c1cnn2C (stereo unspecified)
- PXC50 (MAX_EFFECT 16.69829222): < 4
- PXC50 (MAX_EFFECT 21.69811321): < 4
- PXC50 (MAX_EFFECT 22.37442922): < 4

Compound: CC(C)c1nc(N2CCC(N3CCCCCC3)CC2)c2cnn(C)c2n1
- PXC50 (BOTTOM 1.611649307, HILLSLOPE 1.510978702, MAX_EFFECT 74.4966443, TOP 100.0): 4.28
- PXC50 (BOTTOM 2.404981537, HILLSLOPE 1.138566115, MAX_EFFECT 78.47222222, TOP 100.0): 4.48
- PXC50 (BOTTOM 5.527995165, HILLSLOPE 1.337567516, MAX_EFFECT 71.57712305, TOP 100.0): 4.24

Compound: Cn1ccnc1CN(CCO)C(=O)C1CCN(C(=O)C2CC2)CC1
- PXC50 (MAX_EFFECT 3.401360544): < 4
- PXC50 (MAX_EFFECT 4.347826087): < 4
- PXC50 (MAX_EFFECT 10.33274956): < 4

Compound: Cn1ncc2c(NCCN)nc(Nc3ccc(F)c(F)c3)nc21
- PXC50 (BOTTOM 0.911965316, HILLSLOPE 1.032464682, MAX_EFFECT 89.9543379, TOP 102.6852722): 4.79
- PXC50 (BOTTOM 7.300924011, HILLSLOPE 0.949344895, MAX_EFFECT 92.59962049, TOP 105.5838005): 4.84
- PXC50 (BOTTOM 8.334888852, HILLSLOPE 1.031126137, MAX_EFFECT 87.73584906, TOP 103.8891038): 4.68

Compound: Cn1ncc2c(NC3CCCCC3O)nc(Nc3ccc(F)c(F)c3)nc21 (stereo unspecified)
- PXC50 (BOTTOM -1.097292769, HILLSLOPE 1.183920675, MAX_EFFECT 57.48218527, TOP 58.96974935): 5.31
- PXC50 (BOTTOM -1.326166196, HILLSLOPE 1.398612708, MAX_EFFECT 60.37735849, TOP 61.95804926): 5.4
- PXC50 (BOTTOM -2.072986449, HILLSLOPE 1.170002512, MAX_EFFECT 60.08583691, TOP 62.14142479): 5.35

Compound: Cn1nc(Cn2ccnc2)c2c1CN(c1nccs1)C2
- PXC50 (BOTTOM 0.559364067, HILLSLOPE 0.919078395, MAX_EFFECT 71.42857143, TOP 99.25901822): 4.44
- PXC50 (BOTTOM -1.637231388, HILLSLOPE 0.873521348, MAX_EFFECT 76.08695652, TOP 100.0): 4.55
- PXC50 (BOTTOM -15.97247073, HILLSLOPE 2.274903325, MAX_EFFECT 57.26795096, TOP 100.0): 4.1
